Source: PubChem (several laboratories)
Anthrax LF inh2: blocks Bacillus anthracis lethal factor protease; P15917; multiplex microsphere protease cleavage assay, LF; inhibition, % at 10 µM; 360,000 compounds, 0.12% hits; AID 588501
BoNT-F LC inh: blocks Botulinum neurotoxin F light chain protease | inhibition, % at 10 µM | AID 588497 | Multiplex microsphere protease cleavage assay, flow cytometry | 360,000 compounds, 0.22% hits; in the data active = inhibition above about 35%, passing the limit was not always enough; inconclusive = no clear call, values can overlap the other calls
BoNT-A LC inh2: BoNT A light chain protease inhibition; AID 588499; multiplex microsphere protease substrate cleavage, flow cytometry; 360,000 compounds, 0.17% hits; inhibition, % at 10 µM
MazF activator: increases E. coli MazEF RNase cleavage of RNA. FAM/BHQ RNA-DNA oligo cleavage fluorescence, 5 h. activation, % at 20 µM. AID 504720. P0AE70. 350,000 compounds, 0.32% hits; in the data active = activation above about 50%
Target sequence (P0AE70 whole entry, looked up): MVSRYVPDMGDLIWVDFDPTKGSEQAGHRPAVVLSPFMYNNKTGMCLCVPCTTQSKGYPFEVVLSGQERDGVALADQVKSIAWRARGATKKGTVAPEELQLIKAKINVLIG
Bead autofluor: flagged as autofluorescent in microsphere protease counterscreen. compound autofluorescence counterscreen, microsphere flow cytometry; active compounds read high. fluorescence intensity (concentration not given with the values). 360,000 compounds, 3.1% hits; in the data active = fluorescence intensity above about 16000; inconclusive = no clear call, values can overlap the other calls
A number is an active result; – = inactive; ? = inconclusive; · = not tested or not shown; + = active, no number; ! = a repeat was not active. Only some compounds are listed: those with a hit (about 3.7% of all), similar ones and a draw of the others. Cut-off read from the data, not from the text of the source, unless noted: active = inhibition above about 30%; inconclusive = no clear call, values can overlap the other calls; inactive = below that.

SMILES | Anthrax LF inh2 | BoNT-F LC inh | BoNT-A LC inh2 | MazF activator | Bead autofluor
COc1ccccc1-c1cc(C(=O)Nc2cccnc2)no1 | – | – | – | – | 22187
Cc1ccc(NCCC(=O)c2cccc([N+](=O)[O-])c2)cc1 | – | – | – | – | –
COc1cccc(C2c3c(oc4ccc(Cl)cc4c3=O)C(=O)N2c2cc(C)on2)c1OC (stereo unspecified) | – | – | – | – | 16528
CC(=O)Nc1cccc(Nc2cc(C)nn2C)c1 | – | – | – | · | –
Cc1ccc(N2CC(C(=O)OCC(=O)Nc3ccccc3C)CC2=O)cc1 (stereo unspecified) | – | – | – | – | –
O=C(CCSCCc1ccccn1)Nc1ccc(Cl)cn1 | – | – | ? | – | 20129
Cc1nnc(NC(=O)C2CCCCC2)s1 | – | – | ? | – | 22880
CSc1ccccc1C(=O)NCCCOC(C)C | – | – | – | – | 21738
O=C(CCN1C(=O)C2CCCCC2C1=O)N1CCN(S(=O)(=O)c2ccccc2)CC1 (stereo unspecified) | – | – | – | – | –
CCN(CC)Cc1cc(C(C)=O)ccc1OCC(C)C | – | – | – | – | 16228
CC(C)OC(=O)CSc1nnc(Cc2ccccc2)n1Cc1ccco1 | – | – | – | – | 19241
Cc1cc(N2CCCCCC2)nc2ccc(F)cc12 | – | – | – | – | 19022
CN(CC(=O)NCc1ccco1)C(=O)C1CC(=O)N(c2ccc3c(c2)OCCO3)C1 (stereo unspecified) | – | – | – | – | –
CCOC(=O)c1sc(NC(=O)CSc2nnc(-c3ccc(OC)cc3)n2CCOC)nc1C | – | – | – | – | 22333
CCn1nc(C)c(/C=N/NC(=O)c2nc3nc(C)cc(C)n3n2)c1C | 34 | ? | – | – | –
Cc1ccc(C2C(=O)N(C3CCCC3)CC(=O)N2CC2COc3ccccc3O2)cc1 (stereo unspecified) | – | – | – | – | 19758
N#CCCN1CCN(C(=S)c2ccc(-c3ccc(Cl)cc3)o2)CC1 | – | – | ? | – | 20131
O=S(=O)(Nc1ccc2c(c1)nc1n2CCN(Cc2ccccc2)C1)c1ccccc1 | – | – | – | – | –
c1ccc2c3c(cc(N4CCOCC4)c2c1)OC1(N2CCOCC2)CCCCC1O3 (stereo unspecified) | – | 36.4 | – | – | –
COc1ccc(CCNC(=O)c2ccc(Cl)c(S(=O)(=O)N(C)c3ccccc3)c2)cc1 | – | – | – | – | –
CC(C)(CO)Nc1nc(Cl)nc(NC2CCCCC2)n1 | – | – | – | – | –
CCn1c(Cc2ccccc2)nnc1SCC(=O)Nc1nc(C)cs1 | – | – | – | – | –
Clc1cccc(-c2nc3ccc(Cl)cn3c2Cc2ccsc2)c1 | – | – | – | · | –
COc1ccc2c(c1)c(C(C)=O)c(C)n2-c1ccccc1OC | – | ? | ? | – | –
C/C(=C\c1ccccc1)CN1CCN(c2ccccc2)CC1 | – | – | – | – | 21899
SMILES | Anthrax LF inh2 | BoNT-F LC inh | BoNT-A LC inh2 | MazF activator | Bead autofluor
O=C(NC1(C(F)(F)F)NC(=O)N(Cc2ccco2)C1=O)c1cccnc1 (stereo unspecified) | – | – | – | – | –
O=C1C(=Cc2ccc(Br)o2)C(=O)c2ccccc21 | – | 34 | – | – | –
CC(=O)c1c(C(C)=O)c(C)n(-c2nc(-c3ccc(Br)cc3)c(C)s2)c1C | – | – | – | – | 17033
COc1cc2nc(SCc3ccc(C(F)(F)F)cc3)n(Cc3cccs3)c(=N)c2cc1OC | – | – | – | – | –
COc1ccc(OC)c(C(=O)COC(=O)c2ccccc2O)c1 | – | – | – | – | 22401
CC1CCN(c2ccc3c(c2)S(=O)(=O)c2cccc(C(=O)NCc4cccc(F)c4)c2C3=O)CC1 | – | – | – | 97 | –
CCOC(=O)C(=CNc1cc(C)ccc1C)C(=O)OCC | – | – | – | – | 17727
Cc1ccc(S(=O)(=O)NC(=O)Nc2cc(C(C)(C)C)on2)cc1 | · | · | · | – | ·
O=C(CSc1nnc2ccc(-c3ccccc3)nn12)NCC1CCCO1 (stereo unspecified) | – | – | – | – | –
C/C(=N\O)c1ccc(N2C(=O)C3CC=C(Cl)CC3C2=O)cc1 (stereo unspecified) | – | – | – | – | 16899
CCn1c(SCc2nc3ccccc3[nH]2)nnc1-c1ccc(OC)cc1 | – | – | – | – | 23993
O=C(c1cc2ccccc2oc1=O)N1CCN(C(=O)C2CCCO2)CC1 (stereo unspecified) | – | – | – | – | 25648
CCCc1cc(N2CCCC(C(=O)Nc3cc(Cl)ccc3OC)C2)n2ncnc2n1 (stereo unspecified) | – | – | ? | – | 16461
COc1ccc(-c2cnc3c(-c4ccc(F)cc4)cnn3c2N)cc1 | – | – | – | – | –
O=C(Cn1cnc2ccccc2c1=O)NCCC(=O)N1CCN(c2ccccc2)CC1 | – | – | ? | – | 22618
CC(C)c1ccc[n+](-c2nc([O-])sc2C=O)c1 | – | – | – | – | –
CCN(CC)C(=O)CSc1nc2c(sc(=S)n2-c2ccc(C)cc2C)c(=O)[nH]1 | – | – | – | – | –
CCN1CCN(C(=O)Nc2cc(Cl)ccc2OC)CC1 | – | – | – | – | –
CN(CC(=O)Nc1cccc(Cl)c1)S(=O)(=O)c1ccc2c(c1)n(C)c(=O)c(=O)n2C | – | – | – | – | –
COc1ccc(NC(=O)CSc2nc3n[nH]c(C)c3c(=N)n2-c2ccc(Cl)c(C)c2)cc1OC | – | – | – | 111 | –
CN1OC[C@@H]2CN(C(=O)CCc3ccccc3)[C@H](c3cccc(-c4ccccc4)c3)C[C@@H]21 | – | – | – | – | –
COc1ccc2[nH]c3c(=O)n(CCCCC(=O)NCCN4CCCC4)c(=S)[nH]c3c2c1 | – | – | – | – | 17189
COc1ccc(-c2nnc3ccc(SCC(=O)NCc4ccco4)nn23)cc1 | – | – | – | – | –
COC(=O)c1ccc(N2CCC(C)CC2)c(N)c1 | – | – | – | – | 22414
CCC(C)Sc1ccc(-c2nc3cc(C)ccn3c2NC2CCCCC2)cc1 (stereo unspecified) | – | – | – | – | 20914!
SMILES | Anthrax LF inh2 | BoNT-F LC inh | BoNT-A LC inh2 | MazF activator | Bead autofluor
CC(=O)N1CCc2[nH]c3ccccc3c2C1 | – | – | – | – | 17082
COc1ccc(CN(C2CC2)S(=O)(=O)c2ccccc2Br)cc1 | – | – | – | – | –
COc1ccc(OC)c(NC(=O)C2CC(=O)N(c3ccccc3)C2)c1 (stereo unspecified) | – | – | – | – | –
CCOC(=O)NC(=O)c1cn(N(C)c2ncc(C(F)(F)F)cc2Cl)c(=O)[nH]c1=O | – | – | – | – | 21416
C=CCN1C(=O)CS/C1=N/c1nccs1 | – | – | – | – | 21993
Cc1cc(NS(=O)(=O)c2ccc(NC(=S)Nc3ccc(Cl)cc3C)cc2)no1 | – | ? | ? | – | –
O=C1Nc2ccccc2Oc2cc([N+](=O)[O-])cc(Oc3ccccc3)c21 | – | – | – | 53 | –
